Experimental data from ChEMBL document CHEMBL4513216, “Probing the Open Global Health Chemical Diversity Library for Multistage-Active Starting Points for Next-Generation Antimalarials” (ACS Infect Dis, 2020).
Among all 69,000 compounds or so, about 8,600 (12%) showed an effect of 50% or more. Shown is part of a subset that was picked to be rich in strong results.

System: Plasmodium berghei
Test: Screen against P. berghei liver stage (PbLuc), transformed with Luciferase, at 10uM
Type: functional, HepG2
Settings: tested at 10 uM

| SMILES | INHIBITION [%] |
| --- | --- |
| CC(=O)N1CCCN(C2CCCCc3ccccc32)CC1 (centres undefined) | 55.4 |
| CC(C)CN1CC(C(=O)NCc2ccnc(-n3cccn3)c2)CC1=O (centres undefined) | 27.357 |
| Cc1ccc(CNC(=O)CN2CCN(CCO)CC2)s1 | 5.64 |
| O=C1CCC2(CCOC2)CN1Cc1nc2ccc(Cl)cc2[nH]1 (centres undefined) | 27.9 |
| O=C(NCC1(N2CCOCC2)CCSC1)Nc1ccc(F)cc1 (centres undefined) | 23.5 |
| Oc1ccc(-c2c(-c3ccccc3)ncn2C[C@H]2CCCN2)cc1 | -9.17 |
| COc1cc(N2CC[C@H]3O[C@@H](C(=O)NC4CCCC4)CC[C@H]32)ncn1 | -5.31 |
| CC(=O)c1cccc(S(=O)(=O)NCc2cccnc2N(C)C)c1 | 42 |
| CCC(=O)NC1CCN(c2cccc(OC(F)(F)F)c2)C1=O (centres undefined) | 40.6 |
| CN(C)C(=O)CN1CCC2(CCCN(Cc3ccoc3)C2)C1=O (centres undefined) | 53.9 |
| COCCN1C[C@H]2CN(Cc3cccc(OC)c3)CCN2C1=O | 24.8 |
| CC(C)c1cc(C(=O)N2CCC3(CCc4ccccc4C(=O)N3)C2)on1 (centres undefined) | 22.45 |
| CCn1ncc2c1CN(C(=O)c1cscn1)CC2COC (centres undefined) | 45.1 |
| O=C1CCc2cc(S(=O)(=O)NC(=O)c3ccc4c(c3)OCO4)ccc2N1 | 39.4 |
| COCc1cc(N2CCN(Cc3ccncc3)CC2)n2nccc2n1 | 48.5 |
| CC(=O)c1c(F)cccc1NCC(O)C1CC1 (centres undefined) | 26 |
| C[C@@H]1CN(C(=O)CCCN2CCOCC2)C[C@@]1(O)C1CC1 | 37.7 |
| Cc1ccc(-c2noc([C@@H]3C[C@H](NC(=O)NC(C)C)CN3C)n2)cc1 | 23 |
| CCCNC(=O)C1CCCN(Cc2ccc(-n3cncn3)c(C)c2)C1 (centres undefined) | -14.5 |
| Cc1cc(N2CCN(C(=O)c3cc(Cl)c[nH]3)CC2)nc(C(C)C)n1 | 24.6 |
| CCC[C@@H]1CN(C(=O)c2cc(-c3cccs3)n(C)n2)C[C@H]1NS(C)(=O)=O | 18.8 |
| c1cnc(N2CCCC3(COCCN(CC4CC4)C3)C2)nc1 (centres undefined) | -6.23 |
| CN(C)C(=O)CN1CCC(c2cccc(Cc3ccc(F)cc3)n2)CC1 | 24.4 |

| SMILES | INHIBITION [%] |
| --- | --- |
| CN1C[C@@H](N)C[C@H]1C(=O)N1CCC(Cc2ccc(F)cc2)CC1 | 58.1 |
| CC(C)CC(=O)N1CC(=O)c2sc(Nc3ccc(F)cc3F)nc2C1 | 63.4 |
| CN(C)CC1[C@H]2CN(C(=O)c3cc(=O)[nH]c4ccc(F)cc34)C[C@@H]12 (some centres undefined) | 43 |
| COCCCC(=O)N1CCC(Nc2cccnn2)CC1 | 31.9 |
| Cc1cc(C2CCCN(CCC(=O)N3CCc4ccccc43)C2)n[nH]1 (centres undefined) | 1.04 |
| CC(=O)N(Cc1c(F)cccc1F)C1CCCC1 | 58.3 |
| O=C(O)c1ccc(S(=O)(=O)Nc2ccccc2CC(F)(F)F)c(F)c1 | 53.3 |
| COc1nn(C)c2c1CCCN(C(=O)COc1ccccc1)C2 | -15.7 |
| O=C1CCCc2[nH]c(=O)c(C(=O)N3CCc4ccccc4C3)cc21 | 14.1 |
| Cc1nncn1CCN1C(=O)CC2(CCCC2)CC1=O | -23.3 |
| Cc1ccc(CC2COCCN(S(C)(=O)=O)C2)nc1 (centres undefined) | -24.4 |
| COc1cccc(NC(=O)CCCc2nc(C(C)C)no2)c1 | 26.5 |
| C[C@@H]1CN(S(=O)(=O)c2ccc(F)cc2F)C[C@]1(C)O | 45.6 |
| CC1CN(C(=O)c2ccnc(-n3cncn3)c2)c2ccccc2S1 (centres undefined) | -40.7 |
| c1ncn(CC2CCCN(CC3CCCCC3)C2)n1 (centres undefined) | -1.75 |
| CS(=O)(=O)N1CCc2c(cccc2NC(=O)CC(F)(F)F)C1 | 0.79 |
| O=C(O)C1CN(c2cncc(Cc3ccccc3)n2)C1 | 8.35 |
| O=C(NCCc1csc(-c2ccncc2)n1)C1CC(=O)N(C2CC2)C1 (centres undefined) | 2.66 |
| CSc1ncnc(NCc2cccs2)c1C#N | 10.6 |
| Cc1cccc(NC(=O)C2CSCN2C(=O)c2cnccn2)c1C (centres undefined) | 33.35 |
| CO[C@@H]1CN(c2ccccc2)S(=O)(=O)[C@@]12CCN(C(C)=O)C2 | 34.3 |
| CC(C)c1nccn1-c1cccc(C2CCN(C)CC2)n1 | 58 |
| COc1ccc(OC2CCN(C(=O)c3ccc(C)[nH]c3=O)CC2)cc1 | 29.85 |

| SMILES | INHIBITION [%] |
| --- | --- |
| CC1(C)Cc2nc(C(C)(C)C)ncc2C(NC(=O)CN)C1 (centres undefined) | 36.8 |
| Cc1nc(C2(O)CCCNCC2)sc1CCOc1ccc(Cl)cc1 (centres undefined) | 73.9 |
| Cc1nc[nH]c1CN1C[C@H]2CC[C@@H](C1)N(C(=O)CCc1cccnc1)C2 | 8.38 |
| CCCc1nc(C)c(C(=O)NCCNc2ncccc2C#N)s1 | -24.2 |
| N#Cc1ccc(C(=O)N(Cc2ccncc2)C2CC2)cc1 | -19.4 |
| NCC1CCC(C(NC(=O)CC2CCCCC2)c2ccccn2)CC1 (centres undefined) | 38.2 |
| COc1ccc(CN2C[C@@H]3CN(Cc4cccnc4)CCO[C@@H]3C2)cc1 | 64.5 |
| CNC(=O)[C@@H]1COC[C@H]2CN(C(=O)c3ccc(OC)cc3)C[C@H]21 | -2.03 |
| COc1ccc(N2CCN(C(=O)C(C)n3cc(Br)cn3)CC2)cc1 (centres undefined) | 30 |
| COc1ccc(-c2cc3nc(CCNC(=O)CN(C)C)nn3cn2)cc1 | 19.4 |
| Cc1cc2c(cc1CNC(Cc1cccs1)c1nccs1)OCO2 (centres undefined) | 28.375 |
| O=C(NCc1ccc(C(=O)O)o1)c1ccc(F)cc1 | 51.1 |
| O=C([C@H]1CCCO1)N1Cc2nccn2CC(COc2cccnc2)C1 (some centres undefined) | -30 |
| CN(C)CCN1C(=O)C2(CCN(CC3CC3)CC2)c2ccccc21 | 27.6 |
| Cn1ccnc1-c1nc(NC2CCCC2)ncc1-c1cccc(F)c1 | 63.8 |
| CC(C)CN(CCc1ccccc1)Cc1nc2c(cnn2C)c(=O)[nH]1 | 29.2 |
| OC1CCN(Cc2c(-c3ccco3)[nH]c3ncccc23)CC1 | 32.3 |
| Cc1nn(C)c(C)c1OCC(=O)NCC(O)c1ccco1 (centres undefined) | 40.6 |
| CCSC(C)C(=O)N1CCC(c2nn(C)c(=O)n2-c2ccccc2)CC1 (centres undefined) | 63.7 |
| CCCn1ncc(CN2C[C@@H]3CCCN3C[C@@H]2CCSC)c1C | 57.4 |
| Cc1noc(CNC(=O)NCC2(C)CCCc3ccccc32)n1 (centres undefined) | 6.29 |
| O=C1O[C@@H]2CN(Cc3ccncc3)C[C@@H]2N1CCCN1CCOCC1 | -43.5 |
| CCS(=O)(=O)NCCCNC1CSCCc2ccccc21 (centres undefined) | 60.9 |
